Screening results: PubChem BioAssay, Johns Hopkins Ion Channel Center
KCNQ2 enhance – enhances the rat KCNQ2 potassium channel; O88943; CHO-K1 KCNQ2, FluxOR thallium flux fluorescence; stronger effect = higher value; B-score at 10 µM; 310,000 compounds, 0.54% hits; AID 2239;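 active = fluorescence ratio B-score at least 3 SD of library B-scores, with initial fluorescence B-score within 3 of them, cut at about 5.3 in these data; same plate scores as AID 2156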;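 also: B-score of peak minus minimum over baseline fluorescence ratio after K+ and Tl+ stimulus; positive B-score means potentiation of KCNQ2 with more thallium influx and brighter signal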
KCNQ2 inh – inhibitors of rat KCNQ2 potassium channel; 310,000 compounds, 1.1% hits; B-score at 10 µM; CHO-K1 KCNQ2, FluxOR thallium flux, 20 min; stronger effect = lower value;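 active = fluorescence ratio B-score at most minus 3 library SDs, with starting brightness B-score within 2 library SDs, cut at about -5.5 in these data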
Kir21 conf inh – confirmation of mouse Kir2.1 potassium channel inhibitors; shares compounds with KCNQ2 enhance; Kir2.1-expressing cells, FluxOR thallium flux fluorescence; stronger effect = lower value; Tl flux remaining, % of negative control (stronger effect = lower value), % at 10 µM; 2,300 compounds, 41% hits;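 active = Primary-screen hit whose thallium flux fell at least 3 control SD below untreated wells in both duplicates, with normal baseline fluorescence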;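 also: 0% = blank wells without stimulus and 100% = stimulated no-compound controls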
HEK293 Tl flux – counter-screen for Kir2.1 inhibitors: effect in parental HEK293 cells | shares compounds with KCNQ2 enhance | FluxOR thallium flux fluorescence; 0% = unstimulated blank wells | FluxOR signal as % of negative control (100 = no effect), % at 10 µM | 2,300 compounds, 19% hits | AID 2105;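 active = dye signal at least 3 control SD above or below untreated wells in both duplicates, raw fluorescence within 3, either direction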;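 also: percent is based on the flux ratio of peak minus minimum fluorescence over baseline F0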
CHO-K1 ctr – parental CHO-K1 activity in KCNQ2 potentiator counter-screen; activity increase over 3SD of controls, % at 10 µM; 1,200 compounds, 43% hits; shares compounds with KCNQ2 enhance; parental CHO-K1 cells, FluxOR thallium flux fluorescence; zero = vehicle mean+3SD, 100% = vehicle-minus-blank window;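 active = signal rise of at least 3 SD above the untreated control mean, in both duplicate wells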;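 also: counter screen of KCNQ2 potentiator hits so any rise reflects channel-independent effects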
KCNQ1 sel pot – selectivity of KCNQ2 potentiators: effect on human KCNQ1; shares compounds with KCNQ2 enhance; CHO KCNQ1 stable, FluxOR thallium flux fluorescence; beyond 3SD, as % of vehicle-control signal; activation over 3SD threshold, % at 10 µM; 1,200 compounds, 28% hits; AID 2283;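 active = fluorescence ratio rise of at least 3 SD of vehicle wells above their mean, in both replicate wells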;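 also: 0% = vehicle mean plus 3 SD and 100% = vehicle minus unstimulated blank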
Target sequence (P51787 whole entry, looked up): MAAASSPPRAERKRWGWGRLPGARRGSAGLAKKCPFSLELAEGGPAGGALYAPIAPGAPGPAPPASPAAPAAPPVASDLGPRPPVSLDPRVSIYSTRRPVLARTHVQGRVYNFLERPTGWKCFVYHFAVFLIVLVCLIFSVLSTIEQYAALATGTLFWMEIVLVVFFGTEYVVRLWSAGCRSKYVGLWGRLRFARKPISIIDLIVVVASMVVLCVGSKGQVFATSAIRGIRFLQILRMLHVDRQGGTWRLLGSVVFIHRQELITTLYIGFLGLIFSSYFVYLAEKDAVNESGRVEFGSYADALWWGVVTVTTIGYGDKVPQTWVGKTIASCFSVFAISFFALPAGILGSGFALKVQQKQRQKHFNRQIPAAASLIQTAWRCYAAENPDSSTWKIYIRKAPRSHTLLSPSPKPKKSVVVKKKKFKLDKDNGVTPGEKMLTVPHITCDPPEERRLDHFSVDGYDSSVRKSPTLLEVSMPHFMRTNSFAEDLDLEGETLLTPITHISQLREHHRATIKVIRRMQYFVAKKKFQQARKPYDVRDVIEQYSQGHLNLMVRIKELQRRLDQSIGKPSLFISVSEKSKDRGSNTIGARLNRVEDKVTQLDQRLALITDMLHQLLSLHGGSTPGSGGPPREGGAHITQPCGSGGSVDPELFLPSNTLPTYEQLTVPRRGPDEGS
KCNQ2 pot conf – rat KCNQ2 channel potentiator confirmation; shares compounds with KCNQ2 enhance; CHO-KCNQ2 cells, FluxOR thallium flux fluorescence; potentiation, less the hit threshold, % at 10 µM; 1,200 compounds, 68% hits; AID 2287;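 active = fluorescence ratio rising 3 SD or more over the vehicle control mean in both replicates, plus primary screen hit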;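 also: peak minus minimum thallium fluorescence divided by baseline after K/Tl stimulus; 0% = vehicle mean plus 3 SD and 100% = vehicle minus unstimulated blank difference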
Kir2-1 sel – selectivity of KCNQ2 potentiators: effect on mouse Kir2.1. shares compounds with KCNQ2 enhance. HEK293 Kir2.1, FluxOR thallium flux fluorescence. activity over 3SD threshold, % at 10 µM. 1,200 compounds, 2% hits. AID 2345;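 active = fluorescence ratio rise of at least 3 SD above the vehicle-control mean, seen in both replicates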;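 also: 0% = vehicle mean plus 3 SD and 100% = vehicle minus no-stimulus blank window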
KCNQ2 W236L MoA – rat KCNQ2 W236L mutant potentiation by KCNQ2 potentiators; shares compounds with KCNQ2 enhance; CHO KCNQ2-W236L, automated patch clamp current; current increase over 3SD of negative controls (%), stronger effect = higher value, % at 25 µM; 940 compounds, 10% hits; AID 2558;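 active = current increase at least 3 SD of the untreated controls above them in both duplicate recordings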
An asterisk follows results filed as active; i = inactive; . = no result shown. Sampled rows, rich in hits. Any-hit rate of the full collection: about 1.6%.

SMILES | KCNQ2 enhance | KCNQ2 inh | Kir21 conf inh | HEK293 Tl flux | others
CC(=O)Nc1cc2nc(C)n(Cc3ccccc3)c2nc1C | . | i | . | .
Nc1cc(N)nc(SCC(=O)Nc2cc(S(=O)(=O)N3CCOCC3)ccc2Cl)n1 | . | i | . | .
O=C(COc1cccc(NC(=O)c2cccc([N+](=O)[O-])c2)c1)c1ccc(Br)cc1 | 8.91* | i | i | i | CHO-K1 ctr=3.8*;KCNQ1 sel pot=-14.4;KCNQ2 pot conf=12.4*;Kir2-1 sel=-32.2;KCNQ2 W236L MoA=i
COc1cccc(-c2cc(CC3(O)CCN(CCCc4ccccc4)CC3)on2)c1 | . | i | . | .
Cc1ccc(-c2noc(CN(C(=O)CCCN3C(=O)c4ccccc4C3=O)C(C)C)n2)cc1 | . | i | . | .
CCN(c1cccc(C)c1)S(=O)(=O)c1ccc2c(c1)NC(=O)CS2 | . | i | 61.5%* | i
Oc1c(Br)cc(Br)cc1/C=N/c1nc2c(s1)CCCC2 | 8.7* | i | i | i | CHO-K1 ctr=47.9*;KCNQ1 sel pot=-5.8;KCNQ2 pot conf=26.5*;Kir2-1 sel=-46.1;KCNQ2 W236L MoA=4.4%*
Cc1ccc(C(=O)C(C)OC(=O)CCN=C2NS(=O)(=O)c3ccccc32)cc1 (stereo not drawn) | 0.01 | i | . | .
CC(NCCS(=O)(=O)c1ccc(Cl)cc1)c1cccc(Cl)c1 (stereo not drawn) | 0.87 | i | 33.5%* | i
Cc1ccc(C(C)C)c(OCC(=O)Nc2ccccc2N2CCN(C)CC2)c1 | . | i | . | .
Cc1onc(-c2ccccc2)c1CNS(=O)(=O)c1ccccc1[N+](=O)[O-] | 0.48 | i | 60.5%* | i
CC(=O)N(C(C)=O)n1c(C)nc2sc3c(c2c1=O)CCCC3 | 1.26 | i | . | .
CN(CCOc1ccccc1)CC(=O)Nc1ccc(Br)cc1F | . | i | . | .
Cc1cc(C)c(Cn2c3ccccc3c3cnn(CC(=O)NCc4ccccn4)c(=O)c32)c(C)c1 | 13.5* | i | i | i | CHO-K1 ctr=-40.5;KCNQ1 sel pot=-14.0;KCNQ2 pot conf=8.7*;Kir2-1 sel=-12.4;KCNQ2 W236L MoA=i
CCCc1cnc(NCCNCC(O)COc2ccc(Cl)c(Cl)c2)nc1 (stereo not drawn) | . | i | 68.5%* | i
COCCOC(=O)c1c(C)oc2ccc(O)c(CN3CCC(C)CC3)c12 | 0.11 | i | . | .
COc1cc(C=O)ccc1OC(=O)c1cccnc1 | 0.06 | i | . | .
CC(C)(C)C(=O)NNC(=O)C1CC1(c1ccccc1)c1ccccc1 (stereo not drawn) | 0.21 | i | . | .
Cc1nc2ccc(NC(=O)NCc3ccco3)cc2s1 | 0.31 | i | . | .
CC(C)C1Cc2ccccc2-c2[nH]c(=S)[nH]c(=O)c21 (stereo not drawn) | . | i | . | .
CN(C)CCCN(C(=O)c1ccc2c(c1)OCCO2)c1nc2ccc(Cl)cc2s1 | . | i | 54.0%* | i
COc1ccc(Br)cc1S(=O)(=O)N1CC(C)OC(C)C1 (stereo not drawn) | 2.86 | i | 56.5%* | i
Cc1cccc(-c2nc(CN3CCCC(C(=O)NC4CCCCC4)C3)c(C)o2)c1 (stereo not drawn) | . | i | . | .
OCC1(CCOc2ccccc2)CCN(C2Cc3ccccc3C2)CC1 | . | i | . | .
O=c1c2ccccc2nc(-c2cccc(Cl)c2)n1O | 8.71* | i | i | i | CHO-K1 ctr=74.0*;KCNQ1 sel pot=-21.8;KCNQ2 pot conf=45.5*;Kir2-1 sel=-25.5;KCNQ2 W236L MoA=i
SMILES | KCNQ2 enhance | KCNQ2 inh | Kir21 conf inh | HEK293 Tl flux | others
CC1CC(C)CN(C(=O)c2cc(-c3ccccn3)nc3ccccc23)C1 (stereo not drawn) | . | i | . | .
Cc1ccc2c(c1)c1c(n2CC(O)CNC(CO)(CO)CO)CCCC1 (stereo not drawn) | 0.98 | i | . | .
c1ccc(-c2csc3ncnc(N4CCOCC4)c23)cc1 | . | i | . | .
Cc1cccc2cc(CN(Cc3ccco3)C(=O)Nc3cccc(C#N)c3)c(Cl)nc12 | . | i | . | .
CN1C(=O)NC(c2ccc(Cl)cc2)C2=C1CC(C)(C)CC2=O (stereo not drawn) | 0.06 | i | . | .
CC(=O)Nc1ccc(NC(=O)C(=O)NCC(c2ccco2)N2CCc3ccccc3C2)cc1 (stereo not drawn) | . | i | . | .
CCOC(=O)C1CCN(Cc2ccccn2)CC1 | . | i | . | .
Cc1ccsc1/C=N/NC(=O)Cc1ccc(Cl)cc1 | . | i | . | .
CC(Nc1ncnc2ccccc12)c1ccccc1 (stereo not drawn) | 2.35 | i | . | .
CC(C)c1nc2n[nH]c(N)c2c2c1CCCC2 | 2.17 | i | 40.5%* | i
CCCCN(C)C(=O)Cn1c(=O)oc2cc(S(=O)(=O)N3CC(C)CC(C)C3)ccc21 (stereo not drawn) | 0.79 | i | . | .
Cc1ccc(S(=O)(=O)NC(C)c2ccccc2)cc1[N+](=O)[O-] (stereo not drawn) | 0.61 | i | 46.0%* | i
Oc1ccc(Br)cc1-c1cc(-c2ccco2)[nH]n1 | . | i | . | .
COc1ccc(CNc2ccccc2)cc1Br | . | i | . | .
C/C(=N/NC(=O)c1ccco1)c1ccc(NC(=O)c2ccc(F)cc2)cc1 | 0.99 | i | . | .
COc1cccc(/C=N/NC(=O)CSc2nnc(C)n2-c2ccccc2)c1O | . | i | . | .
COc1cc(/C=C(\NC(=O)c2ccccc2)C(=O)N2CC3CC(C2)c2cccc(=O)n2C3)cc(OC)c1OC (stereo not drawn) | . | i | . | .
Nc1nc(-c2ccccc2)c(-c2ccccc2)o1 | . | i | . | .
COc1ccccc1NC(=O)/C(C#N)=C/c1cccnc1 | . | i | . | .
O=C(Nc1ccc(Cl)cc1Cl)c1n[nH]c(Cn2cncn2)n1 | 7.11* | i | i | i | CHO-K1 ctr=-10.8;KCNQ1 sel pot=50.4*;KCNQ2 pot conf=-8.8;Kir2-1 sel=-22.9;KCNQ2 W236L MoA=i
COc1ccc(CCNC(=O)C(C)SCc2ccccc2)cc1 (stereo not drawn) | 0.39 | i | 41.0%* | i
CCc1ccc(/C=N/NC(=O)c2nnn(-c3nonc3N)c2CN2CCOCC2)cc1 | 0.95 | i | . | .
CC(C)c1ccc(C(C)NCCS(=O)(=O)c2ccc(Br)cc2)cc1 (stereo not drawn) | . | i | . | .
CC(C)(C)c1ccc(Oc2ccc(N)cn2)cc1 | 11.9* | i | i | 67.5%* | CHO-K1 ctr=64.9*;KCNQ1 sel pot=-19.1;KCNQ2 pot conf=73.3*;Kir2-1 sel=-34.0;KCNQ2 W236L MoA=i
C(#CCN1CCCC1)CC(c1ccccc1)c1ccccc1 | . | i | 40.5%* | i
CCCCSCCCNC(=O)Nc1cccc(OC)c1 | 8.63* | i | i | i | CHO-K1 ctr=-13.9;KCNQ1 sel pot=-16.4;KCNQ2 pot conf=14.8*;Kir2-1 sel=-35.6;KCNQ2 W236L MoA=i
Cc1cccc(C(=O)N2CCCC(N3CCN(c4cccc(Cl)c4)CC3)C2)n1 (stereo not drawn) | 0.04 | i | . | .
CC1CCCCN1S(=O)(=O)c1cccc2nonc12 (stereo not drawn) | 0.13 | i | . | .
